# Only some compounds are listed: those with a hit (about 5.7% of all), similar ones and a draw of the others.
# ssDAF-12 act: activates DAF-12 receptor from parasite S. stercoralis. HEK293 ssDAF-12/GRIP1 lit1-tk-luc reporter, luminescence; % of 3 µM dafachronic acid response. activation, % at 6.8 µM. 370,000 compounds, 1% hits;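 active means activation above the mean over all tested compounds plus 3 SD, cut at about 0.9% in these data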;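 further: 0% = DMSO-only wells and 100% = 3 µM delta7-dafachronic acid wells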
# DAX1 inh-1: DAX1 (NR0B1) inhibition, primary screen. HEK293T StAR-luciferase reporter, SF-1/DAX-1 repression relief. inhibition, % at 6.8 µM. 370,000 compounds, 1.1% hits. AID 652010;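 active means inhibition above the mean over all tested compounds plus 3 SD, cut at about 3.6% in these data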;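 further: 0% = DAX-1 cells with DMSO and 100% = cells lacking DAX-1 with DMSO; higher inhibition means more luminescence from relief of DAX-1 repression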
# hcDAF-12 act: activates DAF-12 receptor from parasite H. contortus | HEK293 hcDAF-12 lit1-tk-luc reporter, luminescence; 0% DMSO, 100% Δ7-dafachronic acid | activation, % at 6.8 µM | 370,000 compounds, 1.4% hits | AID 652067;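 active means activation above the mean of all tested compounds plus 3 SD, cut at about 5.5% in these data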;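 further: 100% = response to 3 µM Δ7-dafachronic acid high control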
# AHR act: activates the human aryl hydrocarbon receptor | P35869 | AHR-responsive luciferase reporter cells, luminescence | activation, % at 5 µM | 320,000 compounds, 2.5% hits; in the data active means activation above about 47%;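 further: 0% = vehicle wells and 100% = reference agonist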
# DAX1 inh-2: NR0B1 (DAX1) inhibition; P51843; HEK293 Gal4-DAX1 luciferase reporter, luminescence; inhibition, % at 6.75 µM; 340,000 compounds, 0.99% hits; AID 504766;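 active means inhibition above the mean over all tested compounds plus 3 SD, cut at about 4.2% in these data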;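 further: 0% = DAX1-transfected cells with DMSO and 100% = empty-vector control cells with DMSO; inhibition shows as a rise in luminescence from relieved DAX1 repression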
# Target sequence (P51843 207-470 limits assumed): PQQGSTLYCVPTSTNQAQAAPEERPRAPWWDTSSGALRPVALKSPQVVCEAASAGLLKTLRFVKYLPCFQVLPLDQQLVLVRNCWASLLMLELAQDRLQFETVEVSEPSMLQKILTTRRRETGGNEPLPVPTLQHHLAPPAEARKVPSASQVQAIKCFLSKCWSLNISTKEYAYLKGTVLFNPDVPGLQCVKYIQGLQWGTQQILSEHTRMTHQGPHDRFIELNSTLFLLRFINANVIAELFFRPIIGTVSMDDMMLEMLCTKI
# hgDAF12 agonist: agonists of H. glycines DAF-12 nuclear receptor. 370,000 compounds, 1.8% hits. AID 687014. HEK293 GAL4-hgDAF12 UAS-luciferase reporter, agonist luminescence; normalized to butyrate control. activation, % at 6.8 µM;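 active means activation above a cutoff set at the mean of all screened compounds plus 3 SD, cut at about 10% in these data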;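 further: 0% = DMSO wells and 100% = sodium butyrate wells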
# LXRb hcDAF ctr: LXR-beta agonism as hcDAF-12 counter-screen; AID 743027; shares compounds with hcDAF-12 act; 3,400 tested, under 10 active; HEK293 Gal4-LXR tk-luc reporter, luminescence, 24 h; normalized: DMSO 0%, positive control 100%; activation, % at 6.8 µM;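 active means mean percent activation of the reporter above a cutoff set as the average over tested compounds plus their standard deviation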
# hcDAF12 ag: hcDAF-12 agonism, confirmation assay; shares compounds with hcDAF-12 act; HEK293 hcDAF-12 lit1-tk-luc reporter, luminescence; % of Δ7-dafachronic acid response; 3,400 compounds, 61% hits; activation, % at 6.8 µM;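 active means mean activation across triplicate tests above the threshold derived from the earlier primary screen, cut at about 5.5% in these data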;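 further: 0% = DMSO only wells and 100% = 3 µM Δ7-dafachronic acid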
# * hit, by the source's call; / = no result given.
SMILES,ssDAF-12 act,DAX1 inh-1,hcDAF-12 act,AHR act,DAX1 inh-2,hgDAF12 agonist,LXRb hcDAF ctr,hcDAF12 ag
Cc1ccc2nc(-c3ccco3)c(Cc3ccsc3)n2c1,-1,0,1,/,/,3,/,/
Cc1occc1C(=O)N/N=C/c1ccc(N(C)C)cc1,0,3,7.3*,11,-2,9,1,7.2*
O=C(NCC(c1cccnc1)N1CCN(c2ccccc2F)CC1)c1ccco1 (configuration not stated),-1,0,-2,0,0,-2,/,/
O=C(C1=C(O)C(=O)N(CCOCCO)C1c1cccc([N+](=O)[O-])c1)c1cccs1 (configuration not stated),0,0,3,-2,0,0,/,/
c1cc(Nc2ncnc3sc4c(c23)CCC4)ccn1,-1,1,0,0,0,-1,/,/
CCOC(=O)c1cc2ccc3ccccc3c2s1,1.3*,2,7.2*,13,3,11*,1,11*
COc1ccc(NC(=O)/C(C#N)=C\c2ccc(OCc3ccc(C(=O)O)cc3)c(OC)c2)cc1,-1,0,0,1,2,2,/,/
CCc1ccc(N2Cc3ccccc3C2)cc1,1,3,6.9*,17,3,29*,1,7.7*
Cc1ccc(S(=O)(=O)N2CCOCC2)cc1NC(=O)CN1CCC(Cc2ccccc2)CC1,-3,-2,-4,-1,-2,-1,/,/
O=C(CCc1ccccc1)NCCC1=CCCCC1,-1,1,-2,2,2,5,/,/
C#CCn1c2ccccc2c(=O)n1C(C)C,-1,0,1,/,/,2,/,/
O=C(CNCc1ccccc1[N+](=O)[O-])N1CCC2(CC1)OCCO2,0,2,7.0*,/,/,13*,0,5
COC(=O)C1=NN(c2ccccc2OC)C2C(=O)N(c3ccccc3OC)C(=O)C12 (configuration not stated),0,1,7.2*,13,0,2,0,0
Cc1ccccc1NC(=O)Cc1nc(COC(=O)/C=C/c2ccc(F)cc2)cs1,-1,0,1,/,-1,1,/,/
c1ccc(N/N=C(\Cc2ncc[nH]2)c2ccccc2)cc1,-1,2,2,14,2,0,/,/
CC(=O)Nc1sc2c(c1-c1nc3ccccc3s1)CNC2,1.6*,/,16*,/,/,2,0,9.8*
COc1ccc(N2CCN(CCCNC(=O)COc3ccc(C)cc3)CC2)cc1,-2,-1,-2,/,/,-1,/,/
CC(C)(C)NC(=S)N/N=C/c1cc(Br)c(O)c(Br)c1,1,0,7.4*,5,2,1,0,1
COc1ccccc1C(=O)O/N=C(\N)c1ccccn1,2.7*,2,11*,32,-2,8,1,5.9*
Cn1c2ccc(Cl)cc2c2nc3ccccc3nc21,2.4*,3,8.8*,56*,2,12*,0,8.5*
N#C/C(=C/c1ccc([N+](=O)[O-])cc1)C(=O)Nc1ccccc1O,0,0,11*,68*,3,6,0,5
CNC(=O)NC(=O)C(OC(=O)CCNS(=O)(=O)c1ccccc1)c1ccccc1 (configuration not stated),0,0,7.2*,-4,1,1,0,1
CC1(C)SCC(C(=O)O)NC1=O (configuration not stated),0,0,0,-3,1,-5,/,/
Nc1cc2sc(-c3ccc(C(=O)O)cc3)nc2cc1Cl,-1,3,4,-6,-1,8,/,/
COc1cccc(CNCc2ccc(OC)c3ccccc23)c1OC,-1,0,-1,14,0,1,/,/
SMILES,ssDAF-12 act,DAX1 inh-1,hcDAF-12 act,AHR act,DAX1 inh-2,hgDAF12 agonist,LXRb hcDAF ctr,hcDAF12 ag
O=C1N=c2ccccc2=C1c1sc(=O)[nH]c1O,-1,0,-1,10,/,-1,/,/
CC(c1ccccc1F)n1cc(C(=O)NCCCn2ccnc2)nn1 (configuration not stated),-1,0,-1,34,0,-2,/,/
CN1CCN(C(=O)C2=C[C@@H](C3CCCCC3)C[C@@H](OCc3ccc(CO)cc3)O2)CC1,-1,0,0,-2,0,1,/,/
Cc1nn(-c2nc3ccccc3s2)c(N)c1Sc1ccc(F)cc1,1,2,6.6*,20,3,7,1,14*
CC(=O)n1cc(/C=C2/N=C(c3ccccc3)OC2=O)c2ccccc21,0,0,6.7*,38,2,2,0,4
Cc1cccc(OCC(=O)Nc2nc(-c3ccncc3)cs2)c1,-2,-1,-2,-4,0,0,/,/
COc1ccccc1Cc1c(-c2ccc(F)cc2)nc2ccc(Cl)cn12,0,4.0*,7.0*,/,/,11*,0,1
COc1ccccc1Nc1nc(-c2cccs2)cs1,1.6*,2,8.2*,43,0,10,2,16*
CC(C)(C)OC(=O)N1Cc2ccccc2C[C@H]1C(=O)NCC(=O)NCC1CCCO1 (some centres not stated),-1,0,-3,-2,1,1,/,/
COc1ccc2[nH]cc(C(=O)CNc3nc(C)cs3)c2c1,0,2,7.3*,41,0,8,0,7.6*
Oc1c(Br)cc(CNC2CCCCC2)cc1Br,0,1,1,/,2,0,/,/
CCOc1ccc2c(c1)c1nc3ccccc3nc1n2C,0,0,5,/,0,4,/,/
CCOc1ncccc1C(=O)OCC(=O)Nc1cc(S(=O)(=O)N2CCCCC2)ccc1Cl,0,-1,-1,/,0,-2,/,/
CCOC(=O)c1c(C)[nH]c(C=Nc2ccc(OC)cc2)c1O,0,1,-1,35,2,2,/,/
Cc1cc(C(=O)N/N=C/c2ccc(-c3cccc([N+](=O)[O-])c3)o2)n[nH]1,-1,0,-4,12,0,1,/,/
Cn1c(CC(=O)Nc2ccccc2)nnc1SCC(=O)NC1=NCCS1,-1,0,7.6*,-1,0,1,0,-1
Cc1ccc(/C(O)=C2\C(=O)C(=O)N(Cc3cccnc3)C2c2ccccc2[N+](=O)[O-])cc1 (configuration not stated),1.7*,2,9.7*,38,0,13*,0,6.8*
COc1cccc(NC(=O)Nc2ccncc2)c1,-1,0,6.8*,22,0,2,0,0
O=C1CCC(c2ccccc2)N1c1ccccc1 (configuration not stated),0,0,0,/,3,-1,/,/
